# In PubChem BioAssay (NCI):
# About 83,000 compounds went through this panel and 20% of them were active in at least one assay; those are over-represented in the sample as a whole.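 In brief: 96-well plates, 48 h treatment, single concentration, percent growth endpoint.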 Unmarked numbers belong to inactive results. Active and inactive are the calls of the source. How the source made its calls: active means growth percent below 10; inactive means the rest.
# Columns and labels:
# Assay in all cases: NCI-60 one-dose screen, 48 h (100 = growth as untreated, 0 = no growth, -100 = all killed)
# Conditions in all cases: 10 µM unless noted
# HCT-15 colon = test system: HCT-15 colon
# HT29 colon = test system: HT29 colon
# SNB-75 CNS = test system: SNB-75 CNS
# SNB-19 CNS = test system: SNB-19 CNS
# U251 CNS = test system: U251 CNS
# PC-3 prostate = test system: PC-3 prostate
# SK-MEL-5 melanoma = test system: SK-MEL-5 melanoma
# UACC-62 melanoma = test system: UACC-62 melanoma
# LOX IMVI melanoma = test system: LOX IMVI melanoma
# SK-MEL-28 melanoma = test system: SK-MEL-28 melanoma
# SK-MEL-2 melanoma = test system: SK-MEL-2 melanoma
# EKVX NSCLC = test system: EKVX NSCLC
# SN12C renal = test system: SN12C renal
# UO-31 renal = test system: UO-31 renal
# TK-10 renal = test system: TK-10 renal
# ACHN renal = test system: ACHN renal
# CAKI-1 renal = test system: CAKI-1 renal
# A498 renal = test system: A498 renal
# CCRF-CEM leukemia = test system: CCRF-CEM leukemia
# MOLT-4 leukemia = test system: MOLT-4 leukemia
SMILES,growth (HCT-15 colon),growth (HT29 colon),growth (SNB-75 CNS),growth (SNB-19 CNS),growth (U251 CNS),growth (PC-3 prostate),growth (SK-MEL-5 melanoma),growth (UACC-62 melanoma),growth (LOX IMVI melanoma),growth (SK-MEL-28 melanoma),growth (SK-MEL-2 melanoma),growth (EKVX NSCLC),growth (SN12C renal),growth (UO-31 renal),growth (TK-10 renal),growth (ACHN renal),growth (CAKI-1 renal),growth (A498 renal),growth (CCRF-CEM leukemia),growth (MOLT-4 leukemia)
Cc1nc2sc(C(=O)Nc3cccc(Cl)c3C)c(N)c2cc1C(=O)c1ccccc1,9.29% (active),3.07% (active),7.46% (active),12.7%,15.6%,6.12% (active),9.08% (active),17%,35.8%,42.7%,49.7%,40.5%,29.3%,38.8%,47.1%,33.7%,33.1%,-7.4% (active),8.23% (active),16.4%
C/C(=N\NC(=O)c1ccccc1O)c1cccc(/C(C)=N/NC(=O)c2ccccc2O)n1,42.4%,41.2%,74.9%,20%,20%,48%,38%,52%,35.8%,52.2%,95.2%,30%,55%,38.6%,41%,39.7%,14.5%,71.9%,21.8%,24.5%
COC(=O)c1ccc2c(c1)C(=O)c1c-2n(CCCN)c(=O)c2cc([N+](=O)[O-])ccc12,-96.1% (active),-100% (active),-99.2% (active),-59.3% (active),-100% (active),-70.1% (active),-100% (active),-100% (active),-100% (active),-100% (active),-49.8% (active),-87.7% (active),-100% (active),-100% (active),-83% (active),-100% (active),-94.2% (active),-100% (active),-83.9% (active),-58.6% (active)
CS(=O)(=O)Nc1cc(-c2ccc3ncnc(Nc4ccc5c(cnn5Cc5ccccn5)c4)c3c2)cnc1Cl,99.2%,80.7%,16.2%,80.6%,81.5%,72.8%,77.7%,61.8%,71%,56.1%,61.8%,80.8%,72.5%,64.8%,65.5%,88%,65.4%,20.4%,60%,78.7%
Clc1ccc(CNc2c3ccccc3nc3ccccc23)cc1,23.3%,15%,68.4%,43.1%,46.2%,38.7%,61.2%,70.7%,23%,80.3%,72.4%,62.6%,39.1%,27%,49.7%,22.8%,41.4%,20.8%,30.2%,4.63% (active)
N#C/C(=C\c1ccc(Br)cc1)n1nnc2ccc(F)cc21,-18.2% (active),3.64% (active),0.279% (active),19.5%,1.71% (active),7.5% (active),6.12% (active),-54.7% (active),-63.7% (active),-5.29% (active),13.8%,49.9%,-51.2% (active),-36.4% (active),-3.76% (active),-37.9% (active),-4.59% (active),-15.6% (active),-10.2% (active),-20% (active)
COc1cccc(CNc2ncnc3c2ncn3C2OC(CO)C(O)C2O)c1O (centres undefined),4.06% (active),26.5%,-12.4% (active),31.2%,12.6%,15.7%,14.4%,6.74% (active),-0.915% (active),29%,-6.73% (active),24.6%,-3.64% (active),7.67% (active),6.39% (active),-14.3% (active),-2.16% (active),-0.46% (active),-17.3% (active),0.14% (active)
Clc1ccc2c(c1)N(c1ncnc3ccc(-c4cnc5[nH]ncc5c4)cc13)CC2,25%,19.3%,-16.8% (active),42.8%,39.8%,23.8%,46.5%,8.23% (active),18.4%,44.1%,48.3%,16.8%,19.5%,4.18% (active),13.9%,13%,11%,-45.2% (active),31.9%,3.68% (active)
O=C(CN1C(=O)CCC1=O)Nc1ncc(Cc2ccc(F)cc2)s1,102%,106%,94.3%,96.3%,97.5%,92.4%,99.6%,92.1%,94.3%,106%,100%,92.6%,98.8%,76%,101%,98.6%,91.5%,105%,105%,102%
CO/N=C(/C)c1ccc(NC(=O)CSc2nnc(-c3ccncc3)n2-c2ccccc2)cc1,73%,78%,-16.6% (active),30.4%,17.4%,49.9%,25.2%,26.1%,65.5%,64.9%,67.6%,64.3%,36.1%,9.43% (active),-15.3% (active),10.1%,26.8%,89.7%,91.6%,92.2%
O=C1c2cccnc2C(=O)c2c1c(C(=O)NCCn1ccnc1)c1ccccn21,30.3%,7.18% (active),37.3%,30.8%,13%,8.68% (active),-97% (active),-24.5% (active),6.67% (active),68.4%,26.6%,56.9%,4.77% (active),61.3%,116%,31.5%,86.9%,57.3%,11.8%,1.95% (active)
COc1ccc(-c2csc(NC(=O)CSc3nc(-c4ccccc4)cc(=O)[nH]3)n2)cc1,70.9%,85.9%,82.3%,70.1%,79.7%,66.5%,-16.5% (active),58.7%,66%,90.6%,59.7%,58.1%,80.3%,65.6%,78.9%,63%,74.7%,64.7%,57.9%,14.4%
COCCn1c(-c2csc(-c3cn(C)c4ccc(OC)cc34)n2)cc2cccnc21,7.45% (active),5% (active),72.4%,85.3%,48.4%,19.2%,65.2%,82.1%,-22.6% (active),85.1%,54%,58.5%,80.2%,54.9%,43.6%,70.9%,74.8%,60.8%,41.3%,54.4%
O=C(Nc1cccc([N+](=O)[O-])c1)c1cc2ccccc2cc1O,12.8%,13.4%,6.46% (active),25.8%,6.12% (active),0.633% (active),-53.6% (active),18.8%,10%,28.1%,1.68% (active),3.68% (active),0.988% (active),4.6% (active),17.4%,0.0296% (active),-22.9% (active),1.58% (active),-12.7% (active),-44.6% (active)
O=C(O)CCCN1C(=O)/C(=C/C(Cl)=C/c2ccccc2)SC1=S,-54.3% (active),7.49% (active),35.9%,37.4%,21%,36.5%,38.4%,10.1%,-55.5% (active),7.4% (active),59.3%,40.2%,-6.97% (active),-46% (active),30.3%,-93.1% (active),24.2%,87.5%,,9.65% (active)
CN1CCN(Cc2ccc(NC(=O)c3cncc(C#Cc4cnc(N)c5ccccc45)c3)cc2C(F)(F)F)CC1,-82.8% (active),-14.5% (active),-73% (active),-78.5% (active),-98.5% (active),-53.1% (active),-98.1% (active),-91.4% (active),-92.1% (active),-92.9% (active),-81.6% (active),-96.3% (active),-90.7% (active),-89.7% (active),-90% (active),-100% (active),-92.1% (active),-87% (active),-6.38% (active),2.94% (active)
